The list is not random: actives were taken first. Their share in the collection is about 3.5%.
MITF primary: human MITF inhibition, primary screen. O75030. AlphaScreen MITF homodimerization, bead proximity signal. inhibition, % at 2.6 µM. actives 0.91% (n = 650,000); in the data active = inhibition above about 50%;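 also: 0% = vehicle wells with protein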
FBW7 activator: activators of human E3 ligase FBW7. Q969H0. AlphaScreen FBW7–phospho-cyclin E peptide binding, activator screen. normalized activity (activation), % at 26.1 µM. actives 0.13% (n = 650,000); in the data active = normalized activity above about 1.9%;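 also: purified mutant Fbw7 with reduced substrate affinity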
GPR151 ag: human GPR151 activation; AID 1508602; actives 1% (n = 650,000); activation, % at 11.2 µM; PathHunter beta-arrestin GPR151 cells, luminescence; in the data active = activation above about 4.9%;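 also: 0% = median of compound wells and 100% = cells with positive control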
Target sequence (Q8TDV0 whole entry, looked up): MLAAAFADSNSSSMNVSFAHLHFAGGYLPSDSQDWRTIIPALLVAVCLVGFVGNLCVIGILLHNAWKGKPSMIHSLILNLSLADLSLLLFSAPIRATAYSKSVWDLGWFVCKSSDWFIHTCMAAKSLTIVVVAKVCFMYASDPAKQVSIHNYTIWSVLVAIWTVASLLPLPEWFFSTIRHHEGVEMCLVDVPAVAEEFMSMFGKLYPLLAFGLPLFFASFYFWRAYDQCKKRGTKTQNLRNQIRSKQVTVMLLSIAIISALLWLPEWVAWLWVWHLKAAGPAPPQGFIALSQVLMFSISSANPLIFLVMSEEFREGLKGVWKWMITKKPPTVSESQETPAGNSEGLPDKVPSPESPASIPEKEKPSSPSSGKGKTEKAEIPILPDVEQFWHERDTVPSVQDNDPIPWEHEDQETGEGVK
TEAD-YAP block: TEAD-YAP interaction inhibition; actives 1.4% (n = 640,000); inhibition, % at 9.12 µM; HEK-TIYL cells, TEAD-Gal4/YAP UAS-luciferase luminescence; AID 1259422; in the data active = inhibition above about 32%;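 also: 0% = median of test compound wells and 100% = reference inhibitor wells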
An asterisk follows results filed as active.

SMILES	MITF primary	FBW7 activator	GPR151 ag	TEAD-YAP block
Cc1cc(=O)oc2cc(OCC(O)Cn3c(C)nc4ccccc43)ccc12 (stereo not drawn)	-6.0	-0.1	2.9	50.1*
COCCn1c(-c2ccc(C)cc2)cnc1SCC(=O)N1CCc2ccccc21	13.0	-0.2	-0.7	-12.3
Cc1nc2c(c(=O)[nH]1)CCN(Cc1ccc(C)o1)C2	-0.7	0.1	1.6	-6.9
CCOC(=O)C1(CCc2ccccc2)CCN(Cc2cccnc2)CC1	8.5	-0.2	1.9	-16.4
N=C1C(c2nc3ccccc3[nH]2)=C(O)CN1c1ccc(F)cc1	2.7	0.1	1.4	-18.2
CC(C)c1ccc2oc(-c3ccc(Cl)c(N)c3)nc2c1	2.0	0.1	-5.9	82.9*
CSc1nnc2c(n1)OC(c1ccc(-c3cccc(C(F)(F)F)c3)o1)Nc1ccccc1-2 (stereo not drawn)	12.2	-0.2	1.3	-1.3
CC(=O)N(C)C1=C(Cl)C(=O)c2ccccc2C1=O	-5.0	-0.5	0.4	-10.7
CCOc1cc(C2C(C(C)=O)=C(O)C(=O)N2CC#N)ccc1O (stereo not drawn)	8.3	0.2	0.7	0.8
CC1CCc2nc(N)c(C#N)c(-c3cccnc3)c2C1 (stereo not drawn)	18.9	1.9*	-0.1	50.0*
CCCC(=O)NC(c1ccc(OC)cc1)c1ccc2cccnc2c1O (stereo not drawn)	50.2	-1.8	0.7	72.2*
O=[N+]([O-])c1ccccc1OCCCOc1ccccc1[N+](=O)[O-]	11.9	0.0	2.2	-70.5
CCC(=O)N1CCCc2ccc(NC(=O)NCc3cccc4ccccc34)cc21	7.5	14.4*	1.2	-7.0
O=c1c(Nc2cccc(Cl)c2)c(-c2ccccc2)c1=O	9.1	0.0	-1.4	0.6
COc1ccc(Cn2cc(S(=O)(=O)c3ccccc3)c(=O)c3cc(OC)ccc32)cc1	-0.8	-0.1	-0.2	5.2
CCc1ccc(NS(=O)(=O)c2cc(Br)cc3c2N(C(C)=O)CC3)cc1	12.7	0.5	-0.1	47.0*
CC1Cc2ccccc2N1CC(=O)Nc1sc2c(c1C(N)=O)CCC2 (stereo not drawn)	0.5	0.0	2.0	7.1
Cc1ccc(C)c(-n2c(CNC(=O)c3ccc(S(=O)(=O)N(C)C)cc3)nnc2SCC(=O)Nc2nccs2)c1	9.3	0.0	-1.1	2.3
CN(C)CCCN(CCCN(C)C)Cc1cccc(Oc2ccccc2)c1	24.0	-0.5	1.4	-3.9
COc1ccc(-c2cnc3ccc(NCc4ccccn4)nn23)cc1	-7.8	1.5	-0.7	45.3*
COc1cccc(Oc2c(C)oc3cc(OS(C)(=O)=O)ccc3c2=O)c1	-4.5	0.0	0.7	44.1*
COc1ccc(C(NC(C)=O)c2ccc3cccnc3c2O)cc1OC (stereo not drawn)	65.8*	-0.6	-0.3	83.3*
O=C(c1cc2n(n1)C(C(F)(F)F)CC(c1ccc(Cl)cc1)N2)N1CCN(c2cccc(Cl)c2)CC1 (stereo not drawn)	-21.7	0.4	0.6	-8.0
Cc1[nH]c2ccccc2c1C(=O)/C(C#N)=C/c1ccc(N(C)CCO)cc1	12.8	0.1	0.6	38.3*
CC(=O)Oc1ccc(-c2cnc3ccccc3n2)cc1	5.8	0.1	-7.9	40.2*
SMILES	MITF primary	FBW7 activator	GPR151 ag	TEAD-YAP block
CCOc1ccc(/C(O)=C2\C(=O)C(=O)N(CCN(C)C)C2c2ccccc2F)cc1C (stereo not drawn)	12.6	0.1	0.7	0.6
Cc1ccc2nc(-c3ccc(NC(=O)c4ccc(I)cc4)cc3)oc2c1	-13.2	0.0	-2.2	-1.5
Cc1cc(C)nc(SCc2ccccc2Cl)n1	17.8	2.2*	-0.8	-11.7
Cn1c(=N)n(CC(=O)c2ccccc2)c2ccccc21	4.7	0.4	-1.0	44.9*
N#C/C(=C\c1ccc(O)c(O)c1)C(=O)NCCCNC(=O)/C(C#N)=C/c1ccc(O)c(O)c1	96.1*	-0.1	-1.4	0.7
OC[C@H]1O[C@@H](Oc2cc(O)cc(/C=C/c3ccc(O)cc3)c2)[C@H](O)[C@@H](O)[C@@H]1O	4.6	-0.1	2.1	11.5
O=S1(=O)C=CC(Nc2cccc3ccccc23)C1 (stereo not drawn)	-8.3	-0.1	-1.3	32.7*
Cc1ccc(/C=C/C(=O)NC(C)c2ccccc2)o1 (stereo not drawn)	4.4	-0.3	0.7	5.3
CCC(CO)Nc1ccc2ncc(-c3cccc(OC)c3)n2n1 (stereo not drawn)	7.8	-0.6	-1.3	57.3*
Cc1cc(NC(=S)N(Cc2ccccc2)Cc2cccs2)ccc1Cl	8.5	0.1	0.2	44.3*
CNC(=O)c1ccccc1Nc1cc(Nc2ccc(C(=O)N(C)C)cn2)ncc1C(F)(F)F	-3.5	0.1	-1.1	83.6*
O=S(=O)(NCc1csc(-c2cccs2)n1)c1ccc(-c2ccccn2)s1	10.5	2.1*	1.0	1.6
Cc1ccc(C(C)NC(=O)c2cc3cc([N+](=O)[O-])ccc3oc2=O)cc1C (stereo not drawn)	-4.7	0.1	0.2	-7.9
CC(=O)N(/C=C1\Sc2ccccc2C1=O)c1ccc(C)c(C)c1	3.8	0.1	-3.0	86.4*
CCOCCCNC(=O)/C(C#N)=C/c1c(Oc2ccc(C)cc2)nc2c(C)cccn2c1=O	10.2	-0.1	-0.4	18.5
Oc1ccc(-c2csc(NCc3ccccc3)n2)cc1O	25.6	-0.4	0.0	-82.1
COc1ccccc1N1CCN(Cc2cccc(OC)c2OC)CC1	23.1	0.6	0.2	6.8
CCCCn1c(=S)[nH]c2ccccc21	2.7	2.0*	2.2	6.1
N#CCC(=O)N/N=C/c1ccc(N2CCOCC2)o1	54.1*	0.5	-0.5	0.1
COC(=O)C1=C(N)Oc2cc(C)n(CC3CCCO3)c(=O)c2C1c1ccc(Cl)cc1 (stereo not drawn)	-21.4	2.3*	-0.7	0.8
Cc1ccc(-c2csc(=Nc3c(C)n(C)n(-c4ccccc4)c3=O)n2Cc2ccccc2)cc1	20.3	0.3	0.8	20.1
O=[N+]([O-])c1cccc(CNc2ccc(F)c(F)c2)c1	12.8	0.0	1.0	13.5
COC(=O)c1cccc(C(=O)Nc2cccc(F)c2)n1	6.5	0.1	-1.2	4.4
c1ccc(CN2CCC(Nc3nc(N4CCN(Cc5ccc6c(c5)OCO6)CC4)nc4c3ncn4C3CCCCC3)CC2)cc1	18.6	-0.4	-0.3	-9.9
CCOC(=O)c1ccc(SCC2CCCO2)c([N+](=O)[O-])c1 (stereo not drawn)	4.3	-0.2	1.6	-61.7
SMILES	MITF primary	FBW7 activator	GPR151 ag	TEAD-YAP block
CCN1CCN(c2cc(F)cc(-c3ccnc(Nc4ccc(-n5nc(C)nc5C)cc4)n3)c2)CC1	15.5	0.6	1.9	67.5*
COC(=O)c1c(-c2ccc(C)c(C)c2)csc1NC(=O)CCCC(=O)O	-8.1	0.0	0.2	33.4*
N#Cc1c(NC(=O)c2cccnc2Cl)oc(-c2ccco2)c1-c1ccco1	22.1	-0.3	-0.1	-0.2
Cc1ccc(N2C(=O)CC(c3ccccc3)C3=C2CC(C)(C)CC3=O)cc1 (stereo not drawn)	10.7	-0.4	-2.0	10.5
CCC(=O)NC(c1cccs1)c1ccc2ccccc2c1O (stereo not drawn)	-0.9	1.0	0.9	-7.1
c1cc(-n2cnc3c(NCCN4CCOCC4)nc(NCCN4CCOCC4)nc32)cs1	4.1	0.1	1.3	16.3
COc1cc(Nc2cccc(C(=O)NC3CC3)n2)cc(OC)c1OC	11.8	0.0	-1.2	-2.1
Cc1ccc(-n2c(=O)[nH]c3c(C(N)=O)nc(-c4cc(Br)ccc4O)nc32)cc1	-8.6	0.3	-0.6	2.9
Cc1ccc(C(=O)Nc2nnc(SCC(=O)Nc3ccc(F)c([N+](=O)[O-])c3)s2)cc1	-2.7	0.1	0.9	82.9*

High-throughput results from PubChem BioAssay.
